We go through 24 molecules from PubChem BioAssay (EPA / NIEHS).

Broadly, the AC50 is the concentration at which the activity in the assay is half-maximal.

More than one record can exist for a structure, and the calls need not agree. Active and inactive are the calls of the source. The calls were made as follows: active = hit-call score of the fitted dose curve at least 0.9, where 1 is the maximum; inactive = score below 0.9.

The test is described as follows: ATG_PXRE_CIS: Attagene CIS-FACTORIAL HepG2 Assay for human Pregnane X Receptor Element (PXRE) (AID 2282957). The note with it: HepG2 Attagene CIS-FACTORIAL PXRE reporter, mRNA; actives raise or lower the signal. A digest of the protocol: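 After a 24 h chemical incubation, total RNA from transfected HepG2 cells was reverse-transcribed and reporter cDNA amplified, FAM-labeled, HpaI-digested and sized by capillary electrophoresis. DMSO served as baseline for bidirectional curve fitting.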
On to `C=CCCCCCCCCCCCC`, for which the result was inactive. Same read-out and setting: the entry for `COC(=O)CCCC(=O)OC` is “inactive”; for `CC(C)c1cccc(C(C)C)c1` it is “inactive”. Take `CC(=O)OC1CC(C)OC(C)O1` (centres undefined): the call was inactive. Consider `CC(C)NCC(O)c1ccc(O)c(O)c1` (centres undefined), for which the concentration at half-maximal activity (AC50) was 52.4 µM (active). As for `CC(=O)O`, the molecule was classed as inactive. Consider `CCOCCOCCO`, for which the result was inactive. Same read-out and setting: the entry for `CCc1nc(N)nc(N)c1-c1ccc(Cl)cc1` is “inactive”. Regarding `Cc1ccc(C(C)(C)C)c(O)c1`, the half-maximal activity concentration (AC50) is 25 µM (active). For `CN(C)CCCN1c2ccccc2Sc2ccc(Cl)cc21`, the molecule was called inactive. On the same count and under the same terms, for `O=Cc1ccccc1C=O` the value was “inactive”. Still for that read-out and setting: for `CC1=C(C)S(=O)(=O)CCS1(=O)=O` the value was “inactive”. `C=CCc1ccc(OC)c(OC)c1`: the AC50 was 100 µM (active).

Take `Cc1c(C)c2c(c(C)c1O)CCC(C)(COc1ccc(CC3SC(=O)NC3=O)cc1)O2` (centres undefined): the AC50 is 2.01 µM (active). The same measure, in the same setting: for `Cc1ccc(-c2cc(C(F)(F)F)nn2-c2ccc(S(N)(=O)=O)cc2)cc1` the value was 2.58 µM (active); for `CCCCCCC(CCCCCCCCCCC(=O)OCC(COC(C)=O)OC(C)=O)OC(C)=O` (centres undefined), 50 µM (active). Turning to `CS(=O)(=O)c1ccc([C@@H](C[C@H]2CCC(=O)C2)C(=O)Nc2cnccn2)cc1Cl`, the outcome was inactive. Same read-out and setting: for `CC(=O)[C@@]1(O)CC[C@H]2[C@@H]3CCC4=CC(=O)CC[C@]4(C)[C@H]3CC[C@@]21C` the value was “inactive”; for `NCCOCCOCCN`, “inactive”; for `Oc1ccc(O)cc1`, “inactive”. As for `CN(C)CCCN(C)CCCN(C)C`, the AC50 was 25.6 µM (active). Turning to `O=C(O)c1cccnc1`, the call was inactive. In the case of `CCCCC(CC)COP(=O)(OCC(CC)CCCC)OCC(CC)CCCC` (centres undefined), the AC50 was 0.339 µM (active).

For the molecule `O=C1O[C@H]([C@H](O)CO)C(O)=C1O`, the molecule was classed as inactive.
